Results: PubChem BioAssay AID2061304 (National Center for Advancing Translational Sciences (NCATS), 2025)
Results filed as inconclusive are left out. A number with no mark means an inactive call. The source made the active and inactive calls. Calls come from the whole dose curve; as a rule, active = well fitted inhibition curve with a large enough effect; inconclusive = small, poorly fitted or top-dose-only effect; inactive = flat fitted curve, though single readings scatter. Square brackets hold non-standard residues; d marks the D form. Peptide text beside a SMILES is read from it. Dolaproine = CO[C@@H]([C@@H]1CCCN1)[C@@H](C)C(=O)O; Dil = CC[C@H](C)[C@H](NC)[C@@H](CC(=O)O)OC; NMeV = CN[C@H](C(=O)O)C(C)C

assay: Identification of antibody-drug conjugate (ADC) payloads which are substrates of ATP-binding cassette drug efflux transporters: ABCB1-HeLa-KB-8-5-11 cell line; settings: KB-8-5-11 (P-gp overexpressing HeLa) viability, CellTiter-Glo, 48 h; series mostly up to 31.4 µM; activity change, negative = less viable: at the top concentration
Description: Antibody-drug conjugates (ADCs) feature an antibody recognizing a specific protein joined to a potent toxic payload. Numerous antibody-drug conjugates have received FDA approval; however, clinical resistance arises. Resistance mechanisms include decreased expression or mutation of the antibody target, impaired payload release, or increased expression of ATP-binding cassette (ABC) efflux transporters associated with multidrug resistance. We therefore sought to characterize the interaction of ABC multidrug transporters with ADC payloads. We performed a high-throughput screen with 27 common ADC payloads using cells lines expressing ABC transporters P-glycoprotein (P-gp, encoded by ABCB1) or ABCG2 (encoded by ABCG2). Confirmatory assays were also performed using cells transfected to express P-gp, ABCG2, or MRP1 (encoded by ABCC1). Several commonly used ADC payloads were substrates of P-gp, including calicheamicin gamma1, monomethyl auristatin E, DM1, and DM4. All the pyrrolobenzodiazepines tested - SJG136, SGD-1882, SG2057, and SG3199 - were substrates of P-gp, ABCG2, and MRP1. […] These findings highlight the risk of transporter-mediated resistance with certain ADC payloads and underscore the importance of selecting payloads that evade ABC transporter recognition in future ADC development.
HEK-293 cells were transfected with empty vector (pcDNA) or vector containing the human ABCB1 (MDR-19), ABCG2 (R-5), or ABCC1 gene (MRP1) and were maintained in EMEM with 2 mg/mL G418 added to maintain transporter expression. The HeLa derivative KB-3-1 and the P-gp overexpressing KB-8-5-11 subline were maintained in DMEM; KB-8-5-11 additionally received 100 ng/mL colchicine. H460 parental cells were obtained from the Division of Cancer Treatment and Diagnosis Tumor Repository, National Cancer Institute at Frederick, MD and were cultured in RPMI. The ABCG2 expressing subline H460 MX20 was generated by selecting H460 cells in 20 nM mitoxantrone. Media in all cases was supplemented with 10% FBS and 1% penicillin-streptomycin. We explored 27 common ADC payloads, in two orthogonal, paired cell line sets-a drug selected and transfected set for each transporter--to identify substrates of the ABC transporters P-gp and ABCG2. Compounds were sourced from Levena Biopharma (San Diego, CA), Selleck Chem (Houston, TX), ChemieTek (Indianapolis, IN), or Microsource Discovery Systems (Gaylordsville, CT). Screening was performed as previously described. Briefly, cells were plated at a density of 500 cells/well in 1536 well plates with compounds added using a 1536-head pin tool (Kalypsys, San Diego CA). Cells were incubated with cytotoxic drugs and processed with CellTiter Glo reagent (Promega, Madison, WI) to determine viability after 48 hours. P-gp substrates were identified by comparing compound activity between paired sets of low-expressing (sensitive) and over-expressing (resistant) cell lines.

Structure (SMILES) | Potency | activity change, negative = less viable [%]
CN(C)CCOc1ccc2[nH]c(C(=O)N3C[C@@H](CCl)c4c3cc(O)c3ccccc43)cc2c1 | 0.7 nM (active) | –
COc1ccc(C2=CN3C(=O)c4cc(OC)c(OCCCOc5cc6c(cc5OC)C(=O)N5C=C(c7ccc(N)cc7)C[C@@H]5C=N6)cc4N=C[C@H]3C2)cc1 | – | 0.446
CC(C)(C)OC(=O)Nc1ccc2[nH]c(C(=O)N3C[C@@H](CCl)c4c3cc(O)c3ccccc43)cc2c1 | 9.4 nM (active) | –
COC(=O)c1cc2c3c(cc(O)c2[nH]1)N(C(=O)c1cc2cc(OC)c(OC)c(OC)c2[nH]1)CC3CCl (stereo not drawn) | 0.6 nM (active) | –
CCN[C@H]1CO[C@@H](O[C@H]2[C@H](O[C@H]3C#C/C=C\C#C[C@]4(O)CC(=O)C(NC(=O)OC)=C3/C4=C\CSSSC)O[C@H](C)[C@@H](NO[C@H]3C[C@H](O)[C@H](SC(=O)c4c(C)c(I)c(O[C@@H]5O[C@@H](C)[C@H](O)[C@@H](OC)[C@H]5O)c(OC)c4OC)[C@@H](C)O3)[C@@H]2O)C[C@@H]1OC | 420 nM (active) | –
CCc1c2c(nc3ccc(O)cc13)-c1cc3c(c(=O)n1C2)COC(=O)[C@]3(O)CC | 1330 nM (active) | –
COc1cc2cc(c1Cl)N(C)C(=O)C[C@H](O)[C@]1(C)O[C@H]1[C@H](C)C1C[C@@](O)(NC(=O)O1)[C@H](OC)/C=C/C=C(\C)C2 | 13300 nM (active) | –
CC[C@]1(O)CC2CN(CCc3c([nH]c4ccccc34)[C@@](C(=O)OC)(c3cc4c(cc3OC)N(C)[C@H]3[C@@](O)(C(=O)OC)[C@H](OC(C)=O)[C@]5(CC)C=CCN6CC[C@]43[C@@H]65)C2)C1 (stereo partly drawn) | 298 nM (active) | –
COc1cccc2c1C(=O)c1c(O)c3c(c(O)c1C2=O)C[C@@](O)(C(=O)CO)C[C@@H]3O[C@H]1C[C@H]2[C@H](O[C@@H]3[C@@H](OC)OCCN32)[C@H](C)O1 | 0.2 nM (active) | –
CC[C@H](C)[C@@H]([C@H](N)CC(=O)N1CCC[C@H]1[C@H](OC)[C@@H](C)C(=O)N[C@@H](Cc1ccccc1)c1nccs1)N(C)C(=O)[C@@H](NC(=O)[C@H](C(C)C)N(C)C)C(C)C | 6.7 nM (active) | –
CC[C@H](C)[C@@H]([C@H](N)CC(=O)N1CCC[C@H]1[C@H](OC)[C@@H](C)C(=O)N[C@@H](Cc1ccccc1)c1nccs1)N(C)C(=O)[C@@H](NC(=O)[C@@H](NC)C(C)C)C(C)C | 1.9 nM (active) | –
COc1cccc2c1C(=O)c1c(O)c3c(c(O)c1C2=O)C[C@@](O)(C(=O)CO)C[C@@H]3O[C@H]1C[C@H](N)[C@H](O)[C@H](C)O1 | 16700 nM (active) | –
CC[C@H](C)[C@@H]([C@@H](CC(=O)N1CCC[C@H]1[C@H](OC)[C@@H](C)C(=O)N[C@@H](Cc1ccccc1)C(=O)O)OC)N(C)C(=O)[C@@H](NC(=O)[C@@H](NC)C(C)C)C(C)C (H-[NMeV]V[Dil][Dolaproine]F-OH) | 265 nM (active) | –
